Measured values from PubChem BioAssay (NCI).
The panel holds about 83,000 compounds, 20% with a hit somewhere; the sample as a whole holds those more often.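 How to read the values: 0–100, growth inhibition (40 = 60% inhibited); 0, no net growth; -100 to 0, cell death (-40 = 40% of starting cells died; -100 = all dead).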 Calls of active or inactive are those of the source. How the source made its calls: active means growth percent below 10; inactive means the rest.

Columns and labels:
Assay in all cases: NCI-60 one-dose screen, 48 h (100 = growth as untreated, 0 = no growth, -100 = all killed)
Details in all cases: 10 µM unless noted
[1] = system: T-47D breast
[2] = system: BT-549 breast
[3] = system: MDA-MB-435 melanoma
[4] = system: SW-620 colon
[5] = system: MCF7 breast
[6] = system: HCT-116 colon
[7] = system: HCC-2998 colon
[8] = system: KM12 colon

| SMILES | growth [1] | growth [2] | growth [3] | growth [4] | growth [5] | growth [6] | growth [7] | growth [8] |
| --- | --- | --- | --- | --- | --- | --- | --- | --- |
| O=C(CN1C(=O)NC2NC(=O)NC21)N/N=C/c1ccc(Cl)cc1Cl (centres undefined) | 110% (inactive) | 98.9% (inactive) | 102% (inactive) | 104% (inactive) | 98% (inactive) | 101% (inactive) | 110% (inactive) | 105% (inactive) |
| COc1ccc(/C=C/C(=O)c2ccc(Nc3nc(Nc4ccc(F)cc4)nc(Nc4ccc(Cl)cc4)n3)cc2)cc1 | 67.3% (inactive) | 116% (inactive) | 97.3% (inactive) | 104% (inactive) | 72.2% (inactive) | 91.8% (inactive) | 51.3% (inactive) | 166% (inactive) |
| Cc1nn(-c2ccccc2)c(/N=C/N(C)C)c1/C=C/C(=O)c1ccc(Cl)cc1 | 101% (inactive) | 87.3% (inactive) | 98.4% (inactive) | 93.3% (inactive) | 85.9% (inactive) | 74.7% (inactive) | 101% (inactive) | 101% (inactive) |
| O=C1/C(=C/c2ccc(C(F)(F)F)cc2)COc2ccc(O)c(O)c21 | -36.8% (active) | 10.9% (inactive) | -5.38% (active) | -46% (active) | 4.91% (active) | -35.5% (active) | -39.2% (active) | -31.3% (active) |
| C[C@@H](CO)[C@@H]1CC[C@]2(C(=O)N3CCN(C)CC3)CC[C@]3(C)[C@H](CC[C@@H]4[C@@]5(C)CC[C@H](O)C(C)(C)[C@@H]5CC[C@]43C)[C@@H]12 | 76.7% (inactive) | 75.8% (inactive) | 75.8% (inactive) | 51.5% (inactive) | 42.1% (inactive) | 16.7% (inactive) | 105% (inactive) | 86% (inactive) |
| CCN(CCO)CC(C)Nc1ccc([N+](=O)[O-])c2sc3ccccc3c(=O)c12 (centres undefined) | 39.9% (inactive) | 58.9% (inactive) | 23.5% (inactive) | 18.6% (inactive) | 13.1% (inactive) | 11.8% (inactive) | 38.6% (inactive) | 37.9% (inactive) |
| COc1ccc(C2=CN3CC=CCC3CC2=O)cc1 (centres undefined) | 90.6% (inactive) | 90.7% (inactive) | 106% (inactive) | 101% (inactive) | 105% (inactive) | 93.1% (inactive) | 100% (inactive) | 104% (inactive) |
| N#Cc1c(NC(=O)c2cccs2)[n+]([O-])c2ccc(Cl)cc2[n+]1[O-] | 91.4% (inactive) | 113% (inactive) | 89.2% (inactive) | 85.3% (inactive) | 101% (inactive) | 79.8% (inactive) | 111% (inactive) | 98.6% (inactive) |
| CCN(C(=O)N1CCN(c2cc3c(cc2F)c(=O)c(C(=O)O)cn3C2CC2)CC1)c1nc(-c2ccc(C)cc2)cs1 | 25.5% (inactive) | -11.3% (active) | 16.2% (inactive) | 18.5% (inactive) | 6.09% (active) | 12.4% (inactive) | 21.1% (inactive) | 10.6% (inactive) |
| O=C(N/N=C/c1ccc(O)cc1O)c1ccc(Nc2ccnc(C(F)(F)F)c2)cc1 | 4.87% (active) | 41.5% (inactive) | 44.7% (inactive) | 49.3% (inactive) | 25.5% (inactive) | 27.5% (inactive) | 64.7% (inactive) | 57.2% (inactive) |
| CCOC(=O)C1=C(C)N=C2SC=C(c3ccccc3)N2[C@H]1c1cn[nH]c1-c1ccc(Cl)cc1 | 38.8% (inactive) | 34.1% (inactive) | 49.4% (inactive) | 37.7% (inactive) | 21.7% (inactive) | 18.5% (inactive) | 109% (inactive) | 59.4% (inactive) |
| O=C(Nc1ccccc1)c1sc(-c2ccccc2)cc1O | 101% (inactive) | 95.8% (inactive) | 90% (inactive) | 102% (inactive) | 78.9% (inactive) | 96.5% (inactive) | 101% (inactive) | 85.1% (inactive) |
| CCCNc1nc2ccccc2c2c(=O)c3cccc(Cl)c3sc12 | 51.8% (inactive) | 99% (inactive) | 101% (inactive) | 97.8% (inactive) | 31.2% (inactive) | 72.4% (inactive) | 103% (inactive) | 90.4% (inactive) |
| CCCn1c(=S)sc2c1nc(C)n1c(Nc3ccccc3)nnc21 | 15.6% (inactive) | 76.2% (inactive) | 63.7% (inactive) | 104% (inactive) | 77% (inactive) | 59.1% (inactive) | 78.3% (inactive) | 96.5% (inactive) |
| CCN(CC)CCN(CCN(CC)CC)c1ccccc1 | 89.3% (inactive) | 54.3% (inactive) | 103% (inactive) | 95.8% (inactive) | 100% (inactive) | 74.6% (inactive) | 91.5% (inactive) | 108% (inactive) |
| C=C(CO)[C@@H]1CC[C@]2(COC3CCCCO3)CC[C@]3(C)[C@H](CC[C@@H]4[C@@]5(C)C=C(C=O)C(=O)C(C)(C)[C@@H]5CC[C@]43C)[C@@H]12 (some centres undefined) | -80.3% (active) | -88.6% (active) | -83.9% (active) | -64.6% (active) | -73.2% (active) | -89.3% (active) | -87.5% (active) | -43% (active) |
| N=C(N)c1ccc(-c2ccc(-c3ccc(F)cc3)s2)s1 | -38.2% (active) | 80% (inactive) | -88.7% (active) | -65.2% (active) | -67% (active) | -57.3% (active) | -73.3% (active) | -76.1% (active) |
| CC(=O)N/C(=C1/OC(C(O)C(O)C(O)CO)CN1C)[P+](c1ccccc1)(c1ccccc1)c1ccccc1 (centres undefined) | 103% (inactive) | 102% (inactive) | 103% (inactive) | 104% (inactive) | 92.8% (inactive) | 100% (inactive) | 97.7% (inactive) | 103% (inactive) |
| COc1cc(/C=C/c2cc(/C=C/c3ccc(O)c(OC)c3)n(C(=O)Nc3ccc(F)cc3)n2)ccc1O | 31.1% (inactive) | -8.33% (active) | -2.32% (active) | 10.5% (inactive) | 9.49% (active) | 4.95% (active) | 6.92% (active) | 2.44% (active) |
| COc1cc2c(/C=C3\C(=O)Nc4ccccc43)c(C(=O)O)[nH]c2cc1C | 113% (inactive) | 102% (inactive) | 105% (inactive) | 120% (inactive) | 72% (inactive) | 96.5% (inactive) | 103% (inactive) | 99.8% (inactive) |
| O=C(Nc1nc(C(=O)N2CCN(C(c3ccccc3)c3ccccc3)CC2)cs1)c1ccc(NC2CCCCC2)c([N+](=O)[O-])c1 | 60% (inactive) | 82.5% (inactive) | 91% (inactive) | 91.4% (inactive) | 81.3% (inactive) | 82.6% (inactive) | 72.7% (inactive) | 91.4% (inactive) |
| COC(=O)/C(CCC=C(C)C)=C1\[C@@H](OC(C)=O)C[C@@]2(C)[C@H]1CC(=O)[C@H]1[C@@]3(C)CCC(N4CCCC4)[C@@H](C)[C@@H]3CC[C@@]12C (some centres undefined) | 94.9% (inactive) | 92.5% (inactive) | 97.5% (inactive) | 103% (inactive) | 74.6% (inactive) | 84.9% (inactive) | 114% (inactive) | 105% (inactive) |
| O=C1NC(=C(Cl)Cl)/C(=N/S(=O)(=O)N2CCCCC2)N1 | 41.6% (inactive) | 63.6% (inactive) | 47.6% (inactive) | -62.3% (active) | 10.1% (inactive) | 6.37% (active) | 4.74% (active) | 5.62% (active) |
| Cn1ncc2ccc(-c3nc(-c4ccccc4)[nH]c3-c3n[nH]c(=O)n3C3CC3)cc21 | 82.7% (inactive) | 106% (inactive) | 100% (inactive) | 100% (inactive) | 90.2% (inactive) | 86.3% (inactive) | 103% (inactive) | 99.2% (inactive) |
| CCN1C(=O)N(CC)C2C1NN=c1s/c(=C\c3ccccc3Br)c(=O)n12 (centres undefined) | 85.5% (inactive) | 16.3% (inactive) | -15.7% (active) | 20.3% (inactive) | 13.6% (inactive) | 6.2% (active) | 10.7% (inactive) | 10.3% (inactive) |
| COc1cc2c3c(n(CCCCNCCCn4c5c(c6cc(OC)c(OC)cc6c4=O)C(=O)c4cc6c(cc4-5)OCO6)c(=O)c2cc1OC)-c1cc2c(cc1C3=O)OCO2 | 88.7% (inactive) | 106% (inactive) | 105% (inactive) | 95.2% (inactive) | 93.6% (inactive) | 93.9% (inactive) | 105% (inactive) | 93.8% (inactive) |
| COc1cccc(/C=C/C(=O)c2cc3c(N)c(C(=O)Nc4cccc(Cl)c4C)sc3nc2C)c1 | 9.1% (active) | -22.3% (active) | -20.4% (active) | -28.7% (active) | 3.5% (active) | -34.2% (active) | -79.8% (active) | -19.6% (active) |
| CC12CCC(/C(=C/NNc3ccc([N+](=O)[O-])cc3[N+](=O)[O-])C1=O)C2(C)C (centres undefined) | 56.8% (inactive) | 69.4% (inactive) | 70.5% (inactive) | 64.8% (inactive) | 50.6% (inactive) | 50.7% (inactive) | 93.4% (inactive) | 90.7% (inactive) |
